Rows were chosen to be rich in hits. Some 4.5% of all compounds tested hit in one or more screens of this group.
tim23-1 inh: growth inhibitors of tim23-1 mutant yeast; S. cerevisiae tim23-1 growth, BacTiter-Glo luminescence, 24 h; inhibition, % at 20 µM; 330,000 tested, 1.3% active; AID 463212;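 active = growth inhibition of the mutant yeast at or above 50%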;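 note: temperature-sensitive mutant grown at 25 °C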
NLRP3 yeast inh: blocks the NALP3 inflammasome reconstituted in yeast | Yeast reconstituted NLRP3/ASC/caspase-1, beta-gal luminescence, 24 h | inhibition, % at 10 µM | 330,000 tested, 0.39% active | AID 2825;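 active = inhibition of 50% or more; inactive = inhibition below 50%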
TIM10 inh: inhibits growth of TIM10 yeast strain. S. cerevisiae TIM10 strain growth, BacTiter-Glo luminescence, 24 h. inhibition, % at 10 µM. 330,000 tested, 1.4% active. AID 463195;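 active = inhibition of 40% or more at the single tested concentration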;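 note: wild-type TIM10 isogenic control strain grown at permissive 25 °C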
tim10-1 inh: growth inhibitors of tim10-1 mutant yeast; S. cerevisiae tim10-1 ts strain growth, BacTiter-Glo, 24 h; inhibition, % at 20 µM; 330,000 tested, 2.2% active;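 active = inhibition of at least 40%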;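 note: mutant grown at 25 °C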
PfHsp90 yeast 2: inhibits growth of yeast expressing Plasmodium falciparum Hsp90; S. cerevisiae expressing PfHsp90, BacTiter-Glo ATP, 48 h; yeast lacking PDR1 and PDR3 efflux regulators; inhibition, % at 9.4 µM; 310,000 tested, 0.32% active; AID 504621;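 active = every replicate shows inhibition above about 80%, whatever the replicate mean, limit read from the data; inconclusive = mean inhibition reaches the set limit but some replicate falls short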
SKKanGAS inh: blocks kanamycin growth of S. pyogenes SKKanGAS strain; BacTiter-Glo, 6 h; inhibition, % at 7.5 µM; 300,000 tested, 1.3% active;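 active = mean replicate score, as percent of positive control median, at least 50; inconclusive = mean below 50 but one replicate at or above 50; inactive = mean and every replicate below 50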;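 note: strain carries kanamycin resistance gene driven by streptokinase promoter and grows in 40 µg/ml kanamycin; loss of luminescence reflects streptokinase promoter inhibition or plain growth inhibition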
tim10-1 conf: tim10-1 yeast growth inhibition, confirmed. shares compounds with tim10-1 inh. AID 463213. inhibition, % at 20 µM. S. cerevisiae tim10-1 ts strain growth, BacTiter-Glo, 24 h. 7,400 tested, 56% active;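 active = inhibition of yeast growth at or above a set limit in either of two repeat tests at 20 µM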;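 note: tim10-1 mutant grown at permissive 25 °C to find synthetic lethal compounds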
A number is an active result; – = inactive; ? = inconclusive; · = not tested or not shown.

SMILES	tim23-1 inh	NLRP3 yeast inh	TIM10 inh	tim10-1 inh	PfHsp90 yeast 2	SKKanGAS inh	tim10-1 conf
CCC(=O)N1CCC2(CC1)Oc1ccc(F)cc1C(=O)C21CC(c2ccc(Cl)cc2)=NO1 (centres undefined)	–	–	–	–	–	–	·
Cc1cc(C)nc(Sc2ccc([N+](=O)[O-])cc2[N+](=O)[O-])n1	–	–	–	47	–	–	30
Cn1cc(S(=O)(=O)N2CCCC2)cc1C(=O)O	–	–	–	–	·	·	·
Cc1cc(N2CCN(c3ccccc3Cl)CC2)n2cc(-c3ccccc3)nc2n1	–	–	–	41.5	–	?	48.8
CCc1nn(-c2ccccc2)c(N)c1C#N	–	–	–	–	–	–	·
Cc1cccc2c1N(CCOc1ccc(C(C)(C)C)cc1)C(=O)C2=O	–	–	–	46	–	–	33
N#Cc1c(-c2ccccc2)nc(SCc2cccc(Cl)c2)[nH]c1=O	–	–	–	42	–	?	–
CCN(CC)CCNC(=O)c1cc2c(-c3cccc(OC)c3)nn(C)c2s1	–	–	–	–	–	–	·
COc1ccc(CNC(=O)CSCc2cnn(-c3ccccc3)c2-n2cccc2)cc1	–	–	–	44	·	–	–
CC(C)c1ccc(NC(=O)N2CCN(S(=O)(=O)c3ccccc3)CC2)cc1	–	–	–	41	–	–	–
O=C(Cc1nc2ccccc2[nH]1)c1cccc([N+](=O)[O-])c1	–	–	–	–	–	–	·
Cc1nnc(Nc2ccc(S(N)(=O)=O)cc2)c2ccccc12	–	–	–	–	–	–	·
COc1cc(OC)c(C(=O)Nc2ccc(S(=O)(=O)N3CCCCC3)cc2)cc1OC	–	–	–	–	–	–	·
COc1ccc(OC)c(NC(=O)Nc2ccc3c(c2)OCO3)c1	–	–	–	40	–	–	–
O=C(c1noc2c1CCc1ccccc1-2)N1CCCc2ccccc21	–	–	–	42	–	–	–
CC(C)(C)OC(=O)N1CCC(C(=O)NCC2CCCO2)CC1 (centres undefined)	–	–	–	–	–	–	·
Cc1cc(C)cc(NC(=O)c2sc3nc4n(c(=O)c3c2C)CCC4)c1	–	–	–	43	–	–	–
Nc1ccc(SCc2cccnc2)cc1	–	–	–	–	–	–	·
Cc1cc(N2CCCCC2)nc(SCC(=O)c2ccccc2)n1	–	–	–	47	·	–	33
Brc1ccc2ncnc(NCc3ccco3)c2c1	–	–	–	–	–	–	·
Oc1ccccc1-c1csc(-c2ccccc2)n1	–	–	–	46	–	–	37
Cc1ccc(C(=O)N2CCN(c3cccc(Cl)c3)CC2)cc1C	–	–	–	50	–	–	–
O=C(COc1ccc(F)cc1Cl)N(Cc1nnc(-c2ccccc2Cl)o1)C1CC1	–	–	–	–	–	–	·
COc1ccc(N2CC(C(=O)N3CCC(c4nc5ccccc5[nH]4)CC3)CC2=O)cc1 (centres undefined)	–	–	–	–	–	–	·
CCCn1nc([N+](=O)[O-])c(C(C#N)c2nc3ccccc3o2)c(Cl)c1=O (centres undefined)	–	–	–	48	–	–	36
SMILES	tim23-1 inh	NLRP3 yeast inh	TIM10 inh	tim10-1 inh	PfHsp90 yeast 2	SKKanGAS inh	tim10-1 conf
c1ccc(OCCSc2nc3ccccc3[nH]2)cc1	–	–	–	–	–	–	·
O=C1NC(=O)N2CCSC2(Cc2ccccc2)N1 (centres undefined)	·	·	·	·	–	·	·
COCCCNC(=S)N1CCN(c2nc(-c3ccc(F)cc3)cs2)CC1	–	–	–	44	–	–	33
COc1ccc(OCC(=O)Nc2ccc(S(=O)(=O)N3CCCCC3)cc2)cc1	–	–	–	45	–	–	52
O=C(Nc1cccc(O)c1)c1ccc(C(F)(F)F)cc1	–	–	–	–	–	–	·
CC(=O)NC12CC3CC(C1)CC(C(=O)N(C)CC(=O)Nc1ccc(F)c(F)c1F)(C3)C2	–	–	–	–	·	·	·
CN(C)S(=O)(=O)c1cccc(NC(=O)COc2cccc3ccccc23)c1	–	–	–	41	·	·	33

Screening results from PubChem BioAssay.
